# Whole data set: some 33,000 sequences, median “E-score (-0.5 to 0.5)” near -0.054, cut for the highest 2% near 0.35. This is one part of a sample in which the highest values are shown more often than they occur.
# Molecular target: T1, Stb5 (UniProt P38699)
# T1 sequence: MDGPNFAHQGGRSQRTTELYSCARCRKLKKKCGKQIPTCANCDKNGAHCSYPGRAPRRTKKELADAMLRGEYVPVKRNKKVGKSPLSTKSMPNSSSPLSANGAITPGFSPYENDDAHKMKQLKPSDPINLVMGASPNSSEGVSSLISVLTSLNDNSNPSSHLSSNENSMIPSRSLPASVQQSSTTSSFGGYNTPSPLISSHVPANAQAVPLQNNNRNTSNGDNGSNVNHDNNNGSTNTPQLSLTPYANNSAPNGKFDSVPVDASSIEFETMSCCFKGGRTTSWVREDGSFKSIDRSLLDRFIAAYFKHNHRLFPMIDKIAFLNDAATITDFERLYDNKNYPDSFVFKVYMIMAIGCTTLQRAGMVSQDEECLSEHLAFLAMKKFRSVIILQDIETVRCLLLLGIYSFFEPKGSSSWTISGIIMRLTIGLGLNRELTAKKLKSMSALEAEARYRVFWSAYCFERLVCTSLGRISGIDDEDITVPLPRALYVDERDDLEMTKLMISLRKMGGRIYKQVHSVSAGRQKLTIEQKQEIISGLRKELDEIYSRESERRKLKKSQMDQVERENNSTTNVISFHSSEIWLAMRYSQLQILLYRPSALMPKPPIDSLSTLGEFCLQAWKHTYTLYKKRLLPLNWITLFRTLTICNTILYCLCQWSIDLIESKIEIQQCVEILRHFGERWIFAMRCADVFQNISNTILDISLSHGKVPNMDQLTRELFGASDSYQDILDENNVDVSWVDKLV
# Experiment: PBM E-score (8-mer binding enrichment) (E-score (-0.5 to 0.5)); higher = stronger / more preferred TF binding
# Settings: protein concentration: 200 nM; construct: GST-full length
# Description: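 Universal 'all 10-mer' protein binding microarrays (Agilent AMADID 015681) probed with GST-tagged S. cerevisiae TFs (full-length or DBD) made by in vitro transcription/translation (PURExpress), about 100-200 nM. Bound TF was detected with fluorescent anti-GST. Each ungapped 8-mer (which stands for itself and its reverse complement) is scored by the PBM enrichment score (E-score), a modified Wilcoxon-Mann-Whitney statistic from -0.5 to +0.5, computed with the Universal PBM Analysis Suite. Scale: above 0.35 generally sequence-specific binding.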
row,Sequence,PBM E-score
1,ATAGAAGA,-0.05
2,GATTAGTA,0.0787
3,CACACCGG,0.327
4,GAGATACC,0.168
5,AAGGCCGT,0.421
6,GGAGTTAA,0.398
7,CACTGCTC,-0.117
8,ACCGGACG,0.329
9,CGTGTAAC,0.134
10,ACCGGACT,0.376
11,ACCGCTCG,0.357
12,ATGTGGTC,-0.168
13,AAACCCGT,0.318
14,AGCGGCGC,0.363
15,CCCCGGGA,0.268
16,ATCCCGAG,0.161
17,AAGCCCTT,-0.131
18,AACGGGGA,0.288
19,GGCCTTAA,0.377
20,AACCCGAC,0.347
21,GGTTCCGA,0.126
22,GCGGCACC,0.353
23,CCTCCGCG,0.157
24,CCCGCCGG,0.39
25,CCCGCCGC,0.347

row,Sequence,PBM E-score
1,AAATGAGA,-0.261
2,GATCTACC,-0.0916
3,AGATTCAA,-0.16
4,CGGCAGTC,0.11
5,CCCGGCTA,0.337
6,AGAAAGAG,-0.102
7,AGCACCAC,-0.0526
8,AAGATCGG,0.352
9,TGTATGAA,0.0366
10,GCGACAGC,0.105
11,GTCGGAAA,0.274
12,CGGACTCA,0.411
13,CCTCCTTC,-0.213
14,AAGCCCGA,0.43
15,CTAAAAGC,0.0851
16,GTGTCCGA,0.231
17,ACGGGCAG,-0.0575
18,ACGTGGGA,-0.265
19,CTCGATGC,-0.2
20,CGGACTGA,0.359
21,CTGCTAAA,0.00756
22,CGGCTCTC,-0.0773
23,ACCCCGCC,0.463
24,CGGACTCC,0.231
25,AATACCAG,-0.007

row,Sequence,PBM E-score
1,AAGCCCCG,0.431
2,CCGTGAGC,0.196
3,ATAACCCG,0.228
4,AACGGTGC,0.332
5,CCCGAGAG,0.0886
6,CGTCGGAG,0.343
7,GGTGGACA,0.00374
8,AACAGGCA,-0.186
9,CGTCTAAA,-0.027
10,CTCGTTTC,-0.214
11,AAACGAGC,-0.209
12,GTAGGCAA,-0.246
13,CACAATGA,-0.244
14,ATACCAGA,-0.177
15,CGGGAGTA,0.417
16,GCCGACCC,0.267
17,ACCGCCGA,0.405
18,CCGGGGTA,0.268
19,AAACCTTT,0.0851
20,GGGACTAA,0.246
21,ACACCGCC,0.459
22,TGCCCCAA,-0.123
23,AGCCGACG,0.232
24,ACGGTGCA,0.127
25,CACCGAGG,0.23

row,Sequence,PBM E-score
1,TCGAAACA,-0.233
2,GTACCGAC,0.382
3,AAATCCCA,-0.156
4,AATACTGA,-0.19
5,GAAGCGGA,0.282
6,TCGTTAGA,-0.147
7,ATATGAAA,-0.119
8,AGCCGCCG,0.215
9,GCTAAGTA,-0.0566
10,ATAAATCC,0.382
11,ATATCCGG,0.294
12,AAGGCCGC,0.441
13,CGACACCA,0.0464
14,CACTCCGG,0.219
15,AACCGATG,0.143
16,CCGCCCGG,0.344
17,TATCCTAA,-0.109
18,AGCACCGG,0.421
19,ACAGACGT,-0.141
20,ATAGCCCA,-0.245
21,ATAAACCC,0.373
22,ACCCGGGG,0.185
23,AGCCGCTG,0.14
24,CACCGGCC,0.318
25,AACACTGT,-0.22

row,Sequence,PBM E-score
1,GGGGTTAA,0.404
2,GGCCGCCC,0.253
3,ACTCCCCA,-0.225
4,CGGGTGTC,0.00649
5,GATATCCA,-0.16
6,GCGCGGCA,0.237
7,AAAGCGCG,0.121
8,GGCAGCTA,-0.0896
9,AGTCGGGG,0.363
10,CTCGGATA,0.0597
11,ATTAGCTG,-0.119
12,ATTGGAAA,-0.0189
13,AAGTTCCG,0.373
14,CACCGAAA,0.305
15,GGTCTTAA,0.355
16,CGCGTCAC,-0.194
17,ATCCGTTA,0.197
18,TAAAACTA,-0.0104
19,GCGCGAAA,0.0664
20,AACCCCTT,0.0178
21,GACCGACC,0.308
22,CCACCGCA,0.245
23,GAGACCGC,0.311
24,CCATGGCA,-0.0516
25,ATAACGAG,-0.103

row,Sequence,PBM E-score
1,ATGTCCGA,0.412
2,GGTTGTCA,-0.0232
3,AGGTTCTA,0.0114
4,CAGACACC,0.0808
5,CCCGACGA,0.31
6,AGGTATCC,-0.211
7,CCGGTGAC,0.292
8,CCCTATAG,-0.104
9,TCGGCCCA,0.105
10,ACGGGTAG,-0.0642
11,CGTCGGGA,0.337
12,CGCAGTTA,0.359
13,AGGGTGTC,-0.106
14,ATAAATCG,0.0618
15,CACCGGTC,0.337
16,GCATAAGC,0.0731
17,AACTGTGA,-0.19
18,GGAGTTTA,0.362
19,AACCGTTA,-0.101
20,CAAGTACA,-0.12
21,AACATCCG,0.359
22,TACCACGA,-0.267
23,CGGACCAC,0.134
24,CGCGCATA,0.112
25,CGTGCAAA,-0.0367

row,Sequence,PBM E-score
1,CCCGACTA,0.312
2,CGTCCGGA,0.153
3,ACCCCTGA,-0.108
4,ATCTGGTC,-0.153
5,GCCTCCTA,-0.0585
6,CAATACCG,0.332
7,CGCCGCTA,0.412
8,AACCGGGC,0.239
9,AATATTAA,0.0579
10,GAGACCGA,0.257
11,ACTCCGTA,0.35
12,CCTTAATC,0.109
13,CGGTCTCC,0.195
14,CGGCGCCG,0.309
15,ATGGTCAG,-0.183
16,AACCCCGA,0.473
17,CCTTGGTA,0.0875
18,CGTCCGAC,0.281
19,CGGTGTGC,0.219
20,CCCCGCTC,0.371
21,TCCCGCCA,0.205
22,ATTATCCC,0.0778

# From the supplement of paper PMC3334620
